Some test systems named below: NCI-H23 lung; NCI-H226 lung; NCI-H322M lung; HOP-62 NSCLC; NCI-H460 lung; HOP-92 NSCLC; NCI-H522 lung; A549/ATCC NSCLC; 786-0 renal; COLO 205 colon; DU-145 prostate; K-562 leukemia; MALME-3M melanoma; MDA-MB-231 breast; RXF 393 renal; SF-268 CNS; SF-295 CNS; SF-539 CNS; UACC-257 melanoma; M14 melanoma.
Assay in all cases: NCI-60 one-dose screen, 48 h (100 = growth as untreated, 0 = no growth, -100 = all killed)
Common to all, as to details: 10 µM unless noted

About 83,000 compounds went through this panel and 20% of them were active in at least one assay; those are over-represented in the sample as a whole.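 Testing used 96-well plates and a 48-hour single-concentration exposure. Example: -40 means 40% of the starting cells died.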 Values without a mark were called inactive. Active and inactive are the calls of the source. How the source made its calls: active means growth percent below 10; inactive means the rest.

Results on 7 compounds are retold here after PubChem BioAssay (NCI).

With `CC(C)Cn1cnc2c3ccccc3nc(NCn3nc(-c4cc(Cl)cc(Cl)c4Cl)oc3=S)c21`, the growth with NCI-H23 lung was 80.4%; with NCI-H226 lung it was 99%; with NCI-H322M lung, 91.6%; in the assay with HOP-62 NSCLC it was 66.4%; with NCI-H460 lung it was 110%; with HOP-92 NSCLC, 50.7%. Moreover, the growth with NCI-H522 lung is 74%; in the assay with A549/ATCC NSCLC, 99.9%; with 786-0 renal it was 75.5%; with COLO 205 colon, 97.5%; in the assay with DU-145 prostate, 115%; in the assay with K-562 leukemia, 59.6%. For the same compound, the growth with MALME-3M melanoma was 116%; in the assay on MDA-MB-231 breast, 82.9%; with RXF 393 renal it was 95%; in the assay with SF-268 CNS, 110%; in the assay with SF-295 CNS it was 100%; in the assay with SF-539 CNS, 94.7%. Besides, the growth in the assay with UACC-257 melanoma was 99.4%; in the assay on M14 melanoma, 79.9%.
In the case of `C=C1C(=O)O[C@H]2[C@H]1CC/C(C(=O)Nc1ccc(OC)c(C(N)=O)c1O)=C\CC[C@@]1(C)O[C@@H]21`, the growth in the assay on NCI-H23 lung was 73.4%; in the assay with NCI-H226 lung, 61.3%; in the assay on NCI-H322M lung it was 108%; in the assay with HOP-62 NSCLC, 85.1%; in the assay on NCI-H460 lung, 92%; in the assay on HOP-92 NSCLC, 26.4%. The growth in the assay with NCI-H522 lung was 5.78% (active); with A549/ATCC NSCLC it was 77.8%; in the assay with 786-0 renal it was 43.1%; in the assay with COLO 205 colon, 10.7%; with DU-145 prostate, 36.3%; in the assay on K-562 leukemia it was 22.9%. The growth in the assay on MALME-3M melanoma was 21%; in the assay on MDA-MB-231 breast it was 58.4%; with RXF 393 renal, 3.02% (active); with SF-268 CNS it was 86.3%; in the assay on SF-295 CNS it was 94.9%; in the assay on SF-539 CNS, 60.5%. For the same compound, the values for the growth in the assay with UACC-257 melanoma and in the assay on M14 melanoma were 51.1% and 55.8%, respectively.
`O=C(Nc1ccc(-n2ccc3c(NC(=O)c4ccccc4)ncnc32)cc1)Nc1ccc(Cl)c(C(F)(F)F)c1`: the growth with NCI-H23 lung was -28.2% (active); in the assay on NCI-H226 lung, 8.8% (active); in the assay with NCI-H322M lung it was 36%; in the assay on HOP-62 NSCLC, 20.1%; with NCI-H460 lung, -62.2% (active); with HOP-92 NSCLC, -8.52% (active). For the same compound, the growth was -58.9% (active) in the assay on NCI-H522 lung; -62.9% (active) with A549/ATCC NSCLC; 37% in the assay with 786-0 renal; 17.4% in the assay on COLO 205 colon; -22.7% (active) with DU-145 prostate; 0.237% (active) in the assay on K-562 leukemia. The growth with MALME-3M melanoma is 15%; with MDA-MB-231 breast it was 12%; with RXF 393 renal it was -56.9% (active); in the assay with SF-268 CNS it was -15% (active); with SF-295 CNS, -37.6% (active); in the assay with SF-539 CNS, 13.5%. Further, the values for the growth in the assay on UACC-257 melanoma and with M14 melanoma were 7.73% (active) and 3.01% (active), respectively.
Consider `Cc1cc2c(cc1C)N(C(=O)CCl)CCN2C(=O)CCl`, for which the growth with NCI-H23 lung was -57.1% (active); with NCI-H226 lung, -19.3% (active); in the assay with NCI-H322M lung, 10.2%; with HOP-62 NSCLC, -46.7% (active); in the assay with NCI-H460 lung, -54.7% (active); in the assay on HOP-92 NSCLC, -72.5% (active). The growth was -82.5% (active) in the assay on NCI-H522 lung; -29.4% (active) in the assay with A549/ATCC NSCLC; -24.8% (active) with 786-0 renal; -41.7% (active) with COLO 205 colon; -97.8% (active) in the assay on DU-145 prostate; 5.44% (active) with K-562 leukemia. In addition, the growth with MALME-3M melanoma was -57.3% (active); in the assay with MDA-MB-231 breast, -45.9% (active); in the assay with RXF 393 renal, -47.1% (active); with SF-268 CNS it was -33.4% (active); in the assay on SF-295 CNS it was 11.8%; in the assay on SF-539 CNS, -85.6% (active). Moreover, the growth in the assay on UACC-257 melanoma was -67.2% (active); in the assay on M14 melanoma it was -12.1% (active).
For `NS(=O)(=O)c1ccc(-n2nc(-c3ccc(Cl)cc3)ccc2=O)cc1`, the growth in the assay with NCI-H23 lung is 91.1%; with NCI-H226 lung it was 103%; in the assay on NCI-H322M lung, 110%; with HOP-62 NSCLC, 94.3%; with NCI-H460 lung it was 98%; in the assay on HOP-92 NSCLC, 90.9%. For the same compound, the growth in the assay with NCI-H522 lung is 16%; in the assay on A549/ATCC NSCLC, 95.4%; in the assay with 786-0 renal, 92.9%; in the assay with COLO 205 colon, 113%; with DU-145 prostate it was 102%; in the assay on K-562 leukemia, 45.9%. For the same compound, the growth in the assay on MALME-3M melanoma is 113%; with MDA-MB-231 breast it was 118%; in the assay on RXF 393 renal it was 95.6%; in the assay on SF-268 CNS it was 96.5%; in the assay on SF-295 CNS, -4.7% (active); in the assay on SF-539 CNS it was 84.4%. In addition, the growth in the assay on UACC-257 melanoma was 96.6%; in the assay with M14 melanoma, 96.2%.
Regarding `COc1cc(NC(C)CCCN2C(=O)c3ccccc3C2=O)c2nc(C)ccc2c1OC` (stereo not given), the growth in the assay on NCI-H23 lung is 87.9%; in the assay with NCI-H226 lung, 96.4%; with NCI-H322M lung it was 76.2%; in the assay with HOP-62 NSCLC it was 95.1%; with NCI-H460 lung, 103%; in the assay with HOP-92 NSCLC, 53.5%. Besides, the growth with NCI-H522 lung is 82%; with A549/ATCC NSCLC, 94.8%; with 786-0 renal, 97.5%; in the assay with COLO 205 colon, 99.3%; with DU-145 prostate it was 103%; with K-562 leukemia, 66.5%. Moreover, the growth in the assay with MALME-3M melanoma is 104%; with MDA-MB-231 breast, 78.3%; in the assay on RXF 393 renal, 96.4%; in the assay with SF-268 CNS, 104%; in the assay with SF-295 CNS, 93.5%; in the assay on SF-539 CNS, 99.4%. For the same compound, the growth in the assay with UACC-257 melanoma is 102%; with M14 melanoma, 99.9%.
For `COC(=O)Nc1nc2ccc(Sc3ccccc3)cc2[nH]1`, the growth with NCI-H23 lung is 32.7%; with NCI-H226 lung it was 19.9%; with NCI-H322M lung, 55.4%; with HOP-62 NSCLC, 29.4%; in the assay on NCI-H460 lung, 6.37% (active); in the assay on HOP-92 NSCLC, 54.2%. In addition, the growth with NCI-H522 lung is 13.4%; with A549/ATCC NSCLC, 13.4%; in the assay on 786-0 renal, 33.7%; with COLO 205 colon it was -14.7% (active); with DU-145 prostate, 17.5%; with K-562 leukemia, 5.33% (active). Besides, the growth with MALME-3M melanoma was 41.9%; in the assay with MDA-MB-231 breast it was 45.6%; with RXF 393 renal, 15%; in the assay on SF-268 CNS, 37.8%; in the assay with SF-295 CNS, -16.1% (active); in the assay with SF-539 CNS, 0.846% (active). Besides, the growth was 52.1% in the assay with UACC-257 melanoma and 8.93% (active) with M14 melanoma.
